AmpC no deterg: blocks E. coli AmpC beta-lactamase in detergent-free assay | AmpC nitrocefin hydrolysis, absorbance 480 nm, 0.0001% Triton | Potency, µM (titrated, usually from 57.1 µM), usual class: inhibitors | 0.52% of 330,000 active; also: nearly all actives have a fitted effect of over 20% in size
Target sequence (P00811 whole entry, looked up): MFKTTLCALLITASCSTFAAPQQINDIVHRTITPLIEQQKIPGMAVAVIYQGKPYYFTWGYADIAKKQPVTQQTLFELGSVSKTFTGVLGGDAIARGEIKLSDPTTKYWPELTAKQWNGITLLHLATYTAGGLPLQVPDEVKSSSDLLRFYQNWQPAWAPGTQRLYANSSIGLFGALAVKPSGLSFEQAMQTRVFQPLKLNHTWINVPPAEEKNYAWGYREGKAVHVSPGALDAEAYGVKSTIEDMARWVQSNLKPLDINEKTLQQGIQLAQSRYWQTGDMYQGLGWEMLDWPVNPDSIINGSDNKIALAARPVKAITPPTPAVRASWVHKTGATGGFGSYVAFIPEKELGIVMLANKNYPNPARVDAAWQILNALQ
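AmpC (5.3 nM in the dispensed reagent) in 20 mM phosphate pH 7.0 with 0.01% (detergent screen) or 0.0001% Triton X-100 was preincubated with compounds for 15 min at room temperature. Nitrocefin was then added from an 800 uM solution, and hydrolysis was followed at 480 nm.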
SARS PLP yeast: blocks SARS-CoV papain-like protease in a yeast assay. 0.19% of 330,000 active. S. cerevisiae expressing SARS-CoV PLpro, growth rescue. AID 485353. Potency, µM (top dose mostly 32.9 µM), actives largely listed as activators; calls by dose curve; also: nearly all actives have a fitted effect of over 55% in size
Pf growth 48h: P. falciparum growth inhibition at 48 hours (one generation) | Potency, µM (doses to about 28.7 µM), actives largely listed as inhibitors | AID 504832 | P. falciparum luciferase growth in erythrocytes, 48 h | 5.9% of 310,000 active
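Luciferase-expressing parasites in RBCs, 2% Hct / 0.1% parasitemia final; RPMI 1640 + 0.5% Albumax; 37 C, 5% CO2, one generation; luminescence read-out, lower signal = inhibition.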
Pf growth 96h: inhibits malaria parasite growth, 96 h | P. falciparum luciferase reporter growth, 96 h | Potency, µM (top dose mostly 28.7 µM), usual class: inhibitors | 6.9% of 320,000 active | AID 504834
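Erythrocytes infected with luciferase-expressing P. falciparum were dispensed at 2% hematocrit and 0.05% parasitemia (final), then incubated with compounds 96 hours at 37 C in 5% CO2. Luminescence after detection reagent addition reported growth.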
Sm TGR block: S. mansoni TGR enzyme inhibition; AID 485364; 3% of 360,000 active; purified TGR, DTNB reduction, TNB absorbance 405 nm; Potency, µM (series often up to 114 µM), usual class: inhibitors; also: nearly all actives have a fitted effect of over 60% in size
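First, TGR (20 nM dispensed) and NADPH were mixed with compound. Second, a 15 min room-temperature incubation followed. Third, further NADPH and then DTNB were added to start the reaction. Finally, TNB absorbance was monitored kinetically.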
AmpC inh detg: AmpC beta-lactamase inhibition with detergent present; AID 485294; 0.041% of 370,000 active; P00811; AmpC hydrolysis of nitrocefin, absorbance 480 nm, 0.01% Triton; Potency, µM (titrated, usually from 114 µM), hits mostly inhibitors; also: nearly all actives have a fitted effect of over 25% in size
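20 mM phosphate pH 7.0 + 0.01% (detergent screen) or 0.0001% Triton X-100; 5.3 nM AmpC reagent; cpd preinc 15 min RT; nitrocefin (800 uM stock) to start; A480 q20 s × 4 min; Activity was normalised to no-enzyme and no-compound control wells.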
Of the large screens only hits and unclear results are named; the others gave an inactive call; ! = not active in a repeat. Most compounds without a hit are left out; they make up all but 12% or so of the library. Unless noted, calls follow the shape of the dose curve; as a rule, active = well fitted curve in the direction sought with a large enough effect; inconclusive = small, poorly fitted or top-dose-only effect, or another doubt; inactive = no such curve, though single readings can be large; an effect the other way counts as inactive or inconclusive.

COc1ccccc1Nc1nc(-c2cccnc2)cs1	none
CCOC(=O)c1c(C)oc2nc(C)nc(NCc3cccc(Cl)c3)c12	none (no result: AmpC no deterg, SARS PLP yeast, Pf growth 48h, Pf growth 96h)
CN(C)CC(=O)N1c2ccccc2Sc2ccc(Cl)cc21	none (no result: Sm TGR block)
CCCCCCCN1CCN=C1N(C)C	Pf growth 48h inconclusive, AmpC inh detg inconclusive
COc1cccc(/C=N/NC(=O)C[n+]2ccccc2)c1O	SARS PLP yeast inconclusive, Pf growth 48h inconclusive, Pf growth 96h 5.9µM
COc1cccc(C2(O)CC(C(F)(F)F)=NN2C(=O)c2ccccn2)c1 (configuration not stated)	Pf growth 96h 0.522µM, Sm TGR block inconclusive
O=C(C1CCN(S(=O)(=O)c2ccccc2)CC1)N1CCOCC1	none (no result: Pf growth 96h)
COc1ccc(S(=O)(=O)Cc2ccc(C(=O)NCCCN3CCc4ccccc4C3)o2)cc1	Pf growth 96h inconclusive, Sm TGR block 44.7µM (no result: Pf growth 48h)
Cc1ccc(C)c(NC(=O)C2CCCN(S(=O)(=O)c3cccc4nsnc34)C2)c1 (configuration not stated)	none (no result: AmpC no deterg, SARS PLP yeast, Pf growth 48h, Pf growth 96h)
Cc1cc(C)nc(-n2nc(C)c3c2N(Cc2ccccc2F)C(=O)CC3c2ccc(Cl)cc2)n1 (configuration not stated)	none (no result: AmpC no deterg, SARS PLP yeast, Pf growth 48h, Pf growth 96h)
CC1CC1C(=O)Nc1nc(-c2ccccn2)cs1 (configuration not stated)	Pf growth 96h 3.7µM (no result: Pf growth 48h)
O=C(COc1ccc(Cl)cc1)OCc1cc(=O)n2nc(C3CCCCC3)sc2n1	none (no result: AmpC no deterg, SARS PLP yeast, Pf growth 48h, Pf growth 96h)
CCOC(=O)N1CCC(NC(=O)Cc2ccccc2)CC1	AmpC inh detg inconclusive
CC(Oc1ccccc1)C(=O)Nc1nnc(S(=O)(=O)N2CCCCC2)s1 (configuration not stated)	Pf growth 96h inconclusive
CC(C)Oc1ccc(C(=O)Nc2c(C(=O)Nc3cccc(F)c3)oc3ccccc23)cc1	none (no result: AmpC no deterg, SARS PLP yeast, Pf growth 48h, Pf growth 96h)
O=C1/C(=C/c2ccco2)Oc2c1ccc(O)c2CN1CCCCC1	Pf growth 48h inconclusive, Pf growth 96h inconclusive, Sm TGR block inconclusive, AmpC inh detg inconclusive
CCN(CC)S(=O)(=O)c1ccc2oc(Nc3ccc(OC)cc3OC)nc2c1	Pf growth 48h inconclusive, Pf growth 96h 10µM
CC1CCc2c(sc3nc(CSc4ncn[nH]4)[nH]c(=O)c23)C1 (configuration not stated)	none
CN[C@@H]1C[C@@H](c2ccc(Cl)c(Cl)c2)c2ccccc21	Pf growth 48h 15.1µM, Pf growth 96h 13.5µM
CCN(CC)c1nc2c(c(=O)[nH]c(=O)n2C)n1Cc1ccccc1	none
Cn1nnnc1Sc1ncnc2scc(-c3ccccc3)c12	Pf growth 48h 12µM, AmpC inh detg inconclusive
Cc1c(Cl)c(=O)oc2cc(OP(=O)(OCCCl)OCCCl)ccc12	Pf growth 48h 13.5µM, Pf growth 96h inconclusive (no result: AmpC no deterg, SARS PLP yeast, Sm TGR block, AmpC inh detg)
Cc1cc(F)ccc1S(=O)(=O)Nc1ccccc1C(=O)NC1CCN(Cc2ccccc2)CC1	Pf growth 48h 2.94µM, Pf growth 96h 3.29µM, AmpC inh detg inconclusive
Cc1ccc(C)c(N2CCN(CCCNC(=O)Cn3cc4c(n3)CCC(C)C4)CC2)c1 (configuration not stated)	AmpC no deterg 35µM, Pf growth 96h inconclusive, AmpC inh detg inconclusive
CCOc1ccc(CCNC(=O)CSCc2nc(-c3cccc(C)c3)oc2C)cc1OCC	none (no result: AmpC no deterg, SARS PLP yeast, Pf growth 48h, Pf growth 96h)
CCCc1cc(=O)[nH]c(NCCc2ccccc2)n1	Pf growth 48h inconclusive, Pf growth 96h 13.1µM, AmpC inh detg inconclusive
CC(C)(C)C1CC=C2C(C#N)=C(N)C(C#N)(C#N)C(c3cccs3)C2C1 (configuration not stated)	Pf growth 96h inconclusive, Sm TGR block inconclusive, AmpC inh detg inconclusive (no result: Pf growth 48h)
CC(C)(C)C(=O)NC(=S)Nc1ccc(S(=O)(=O)Nc2nccs2)cc1	Sm TGR block inconclusive
CCC1=C2CC[C@H]3C(=O)NC(=O)[C@H]3[C@H]2[C@@]2(Cc3ccccc3)C(=NCC(=O)OC)OC(=O)N2C1=O	none
O=C1c2c([N+](=O)[O-])cc([N+](=O)[O-])cc2S(=O)N1Cc1ccccc1 (configuration not stated)	Pf growth 96h inconclusive, Sm TGR block 39.8µM
CCOC(=O)CCC(=O)O[C@H]1[C@H](O[C@@H]2[C@@H](C)[C@H](O[C@H]3C[C@@](C)(OC)[C@@H](O)[C@H](C)O3)[C@@H](C)C(=O)O[C@H](CC)[C@@](C)(O)[C@H](O)[C@@H](C)C(=O)[C@H](C)C[C@@]2(C)O)O[C@H](C)C[C@@H]1N(C)C	Pf growth 96h 5.2µM, AmpC inh detg inconclusive
O=C(COc1ccc(/C=N/NC(=O)c2ccccc2O)cc1)Nc1ccc([N+](=O)[O-])cc1	Pf growth 96h 12µM
CC(=O)Nc1ccc(NS(=O)(=O)c2ccc(C)cc2)c([N+](=O)[O-])c1	Pf growth 96h inconclusive
O=C(Nc1ccc(S(=O)(=O)Nc2nccs2)cc1)c1ccc(F)c(S(=O)(=O)N2CCOCC2)c1	AmpC no deterg 7.9µM, Pf growth 48h inconclusive, Pf growth 96h inconclusive, AmpC inh detg inconclusive
COC(=O)c1ccc2c(c1)C(C)(C)C(/C=C/c1ccc(O)cc1)=[N+]2C	AmpC no deterg inconclusive, Pf growth 48h inconclusive, Pf growth 96h 5.2µM
CC(CNC(=O)c1ccc2nc(CCc3ccccc3)oc2c1)c1ccccc1 (configuration not stated)	none (no result: AmpC no deterg, SARS PLP yeast, Pf growth 48h, Pf growth 96h)
CCC1(c2ccccc2)C(=O)NC(=O)N(C(=O)c2ccccc2)C1=O (configuration not stated)	none (no result: AmpC no deterg, SARS PLP yeast, Sm TGR block, AmpC inh detg)
CC(C)c1ccc(C2C3=C(CC(C)(C)CC3=O)NC3=C2C(=O)c2ccccc23)cc1 (configuration not stated)	Pf growth 48h 9.3µM, Pf growth 96h 6.6µM
COc1ccc(OC)c(NC(=O)CN(C)S(=O)(=O)c2ccc3[nH]c4c(c3c2)CCCC4)c1	none (no result: AmpC no deterg, SARS PLP yeast, Pf growth 48h, Pf growth 96h)
Cn1c(CN2CCN(c3cccc(Cl)c3)CC2)nc2ccccc21	SARS PLP yeast inconclusive, Pf growth 48h 13µM, Pf growth 96h inconclusive
CCOC(=O)C1CCCN(C(=O)c2ccc(S(=O)(=O)NCc3ccco3)cc2)C1 (configuration not stated)	Pf growth 48h inconclusive, Pf growth 96h 12µM, Sm TGR block 25µM, AmpC inh detg inconclusive
Cc1cc(C(=O)NCc2ccco2)c2cc(F)ccc2n1	none
O=C(N/N=C/c1ccc(C(=O)O)cc1)C1=NNC(c2ccccc2)(c2ccccc2)C1	Pf growth 48h inconclusive, Pf growth 96h inconclusive (no result: Sm TGR block)
COc1ccc(CNC(=S)Nc2cccc(OC)c2)cc1	Pf growth 96h inconclusive
O=C(CCS(=O)(=O)Cc1ccccc1F)NCCc1ccc(Cl)cc1	none
Cc1cc2c(C)ccc(C)c2nc1SCC(=O)c1cccs1	AmpC no deterg 0.178µM, Pf growth 48h inconclusive, AmpC inh detg inconclusive
CC(C)[C@H](NC(=O)c1ccccc1Cl)C(=O)Nc1nc(-c2ccccn2)cs1	Pf growth 48h 9.3µM, Pf growth 96h inconclusive
CCN(Cc1ccccc1)C(=O)CCS(=O)(=O)c1ccc2c(c1)CCN2C(C)=O	Pf growth 96h inconclusive

Bioassay records (PubChem)
